The values that follow come from ChEMBL document CHEMBL2218924, “A broad activity screen in support of a chemogenomic map for kinase signalling research and drug discovery” (Biochem J, 2013).

Assay [1] addresses T1, Serine/threonine-protein kinase 17A (Homo sapiens) (UniProt Q9UEE5).
T1 sequence (whole entry): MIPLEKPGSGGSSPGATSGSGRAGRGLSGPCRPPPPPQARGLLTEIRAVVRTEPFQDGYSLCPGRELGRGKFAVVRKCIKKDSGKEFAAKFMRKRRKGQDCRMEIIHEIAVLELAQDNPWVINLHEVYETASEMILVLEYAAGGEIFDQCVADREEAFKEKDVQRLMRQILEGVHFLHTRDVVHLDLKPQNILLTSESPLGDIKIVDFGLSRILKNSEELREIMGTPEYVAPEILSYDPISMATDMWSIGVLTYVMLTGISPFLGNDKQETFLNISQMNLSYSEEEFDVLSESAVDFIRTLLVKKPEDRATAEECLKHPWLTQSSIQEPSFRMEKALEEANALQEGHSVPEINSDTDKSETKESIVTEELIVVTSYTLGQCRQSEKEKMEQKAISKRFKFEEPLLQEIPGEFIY
The settings on record: at 10 µM.

For assay [2], the target named is T2, Dual specificity tyrosine-phosphorylation-regulated kinase 2 (Homo sapiens) (UniProt Q92630).
T2 sequence (whole entry): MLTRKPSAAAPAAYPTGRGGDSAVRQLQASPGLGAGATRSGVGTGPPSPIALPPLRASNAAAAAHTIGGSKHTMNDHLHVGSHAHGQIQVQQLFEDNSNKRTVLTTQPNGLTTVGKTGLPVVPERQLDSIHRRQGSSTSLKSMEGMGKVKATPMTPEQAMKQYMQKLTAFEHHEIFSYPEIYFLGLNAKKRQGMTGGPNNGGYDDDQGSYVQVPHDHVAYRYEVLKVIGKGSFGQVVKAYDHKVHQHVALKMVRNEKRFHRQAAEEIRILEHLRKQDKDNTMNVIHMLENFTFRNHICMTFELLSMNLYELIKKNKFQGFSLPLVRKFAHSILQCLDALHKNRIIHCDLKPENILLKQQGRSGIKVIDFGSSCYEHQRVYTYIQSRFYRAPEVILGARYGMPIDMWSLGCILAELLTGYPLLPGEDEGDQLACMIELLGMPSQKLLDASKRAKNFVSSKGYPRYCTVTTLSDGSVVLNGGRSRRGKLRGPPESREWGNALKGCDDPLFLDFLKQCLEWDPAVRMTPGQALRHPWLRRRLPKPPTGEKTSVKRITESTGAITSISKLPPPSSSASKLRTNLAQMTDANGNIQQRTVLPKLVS
The settings on record: at 10 µM.

In assay [3] the target is T3, Ephrin type-A receptor 1 (Homo sapiens) (UniProt P21709).
T3 sequence (whole entry): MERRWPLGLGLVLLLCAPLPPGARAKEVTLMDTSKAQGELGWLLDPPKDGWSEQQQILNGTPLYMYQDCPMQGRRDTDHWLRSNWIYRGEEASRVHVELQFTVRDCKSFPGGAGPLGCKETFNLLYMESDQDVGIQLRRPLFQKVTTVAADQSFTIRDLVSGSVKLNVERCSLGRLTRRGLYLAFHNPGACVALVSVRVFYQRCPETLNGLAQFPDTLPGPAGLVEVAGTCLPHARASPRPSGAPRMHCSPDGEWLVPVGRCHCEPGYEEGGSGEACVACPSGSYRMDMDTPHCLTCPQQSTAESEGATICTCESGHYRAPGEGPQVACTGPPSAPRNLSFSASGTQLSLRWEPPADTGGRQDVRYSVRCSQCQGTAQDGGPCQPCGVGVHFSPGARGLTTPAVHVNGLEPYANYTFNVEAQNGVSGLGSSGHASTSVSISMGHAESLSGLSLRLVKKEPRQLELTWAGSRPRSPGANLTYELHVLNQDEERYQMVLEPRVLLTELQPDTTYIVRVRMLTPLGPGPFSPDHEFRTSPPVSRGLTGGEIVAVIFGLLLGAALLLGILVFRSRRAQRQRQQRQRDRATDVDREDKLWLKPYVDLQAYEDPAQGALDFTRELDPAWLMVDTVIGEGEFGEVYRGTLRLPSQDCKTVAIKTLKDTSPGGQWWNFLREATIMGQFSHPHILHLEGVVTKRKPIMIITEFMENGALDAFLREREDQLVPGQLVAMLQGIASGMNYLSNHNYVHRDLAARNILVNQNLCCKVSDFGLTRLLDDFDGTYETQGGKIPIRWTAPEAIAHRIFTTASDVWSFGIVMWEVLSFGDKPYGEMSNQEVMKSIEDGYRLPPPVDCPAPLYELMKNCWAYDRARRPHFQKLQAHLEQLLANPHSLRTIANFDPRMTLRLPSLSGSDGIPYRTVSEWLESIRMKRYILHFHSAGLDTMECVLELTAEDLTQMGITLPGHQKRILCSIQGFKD
The settings on record: at 1 µM.

Assay [4] concerns the target T3, Ephrin type-A receptor 1 (Homo sapiens). The note with it: at 10 µM.
Assay [5] addresses Ephrin type-A receptor 2 (Homo sapiens) (UniProt P29317). The note with it: at 1 µM.
The target in assay [6] is T4, Ephrin type-A receptor 3 (Homo sapiens) (UniProt P29320).
T4 sequence (whole entry): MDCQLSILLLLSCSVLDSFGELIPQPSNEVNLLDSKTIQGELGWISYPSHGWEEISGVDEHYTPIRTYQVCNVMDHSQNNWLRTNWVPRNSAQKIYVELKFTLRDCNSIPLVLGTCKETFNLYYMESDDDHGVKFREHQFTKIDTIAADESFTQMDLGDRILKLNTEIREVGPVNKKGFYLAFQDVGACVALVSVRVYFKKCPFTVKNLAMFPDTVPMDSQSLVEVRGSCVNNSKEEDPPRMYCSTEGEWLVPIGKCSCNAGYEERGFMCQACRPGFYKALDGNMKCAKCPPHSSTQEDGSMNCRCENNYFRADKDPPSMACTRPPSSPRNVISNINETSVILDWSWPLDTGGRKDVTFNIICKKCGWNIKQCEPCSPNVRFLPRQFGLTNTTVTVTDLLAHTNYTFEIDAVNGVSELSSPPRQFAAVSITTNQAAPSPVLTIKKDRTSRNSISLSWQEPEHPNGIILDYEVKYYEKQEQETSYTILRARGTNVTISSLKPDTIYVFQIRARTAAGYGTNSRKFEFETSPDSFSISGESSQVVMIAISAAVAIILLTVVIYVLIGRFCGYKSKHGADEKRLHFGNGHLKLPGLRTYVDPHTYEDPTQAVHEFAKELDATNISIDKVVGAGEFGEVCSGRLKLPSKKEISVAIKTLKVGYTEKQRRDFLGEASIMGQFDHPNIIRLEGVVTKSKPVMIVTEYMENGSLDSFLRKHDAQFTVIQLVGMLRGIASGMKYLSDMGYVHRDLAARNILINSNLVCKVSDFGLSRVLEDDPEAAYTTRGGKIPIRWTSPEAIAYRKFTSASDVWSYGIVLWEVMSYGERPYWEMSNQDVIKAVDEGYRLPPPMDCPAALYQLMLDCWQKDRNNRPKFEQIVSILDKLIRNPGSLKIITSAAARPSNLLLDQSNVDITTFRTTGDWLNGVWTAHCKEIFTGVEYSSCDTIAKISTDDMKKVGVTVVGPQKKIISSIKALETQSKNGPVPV
The note with it: at 10 µM.

Assay [7] has as its target Ephrin type-A receptor 4 (Homo sapiens) (UniProt P54764). The note with it: at 1 µM.
Assay [8] shares this target. The note with it: at 10 µM.
Assay [9] has as its target Ephrin type-A receptor 5 (Homo sapiens) (UniProt P54756). The note with it: at 10 µM.
Assay [10] deals with Ephrin type-A receptor 7 (Homo sapiens) (UniProt Q15375). The settings on record: at 10 µM.
Sequence of Ephrin type-A receptor 7 (Homo sapiens) (Q15375 28-998 limits assumed): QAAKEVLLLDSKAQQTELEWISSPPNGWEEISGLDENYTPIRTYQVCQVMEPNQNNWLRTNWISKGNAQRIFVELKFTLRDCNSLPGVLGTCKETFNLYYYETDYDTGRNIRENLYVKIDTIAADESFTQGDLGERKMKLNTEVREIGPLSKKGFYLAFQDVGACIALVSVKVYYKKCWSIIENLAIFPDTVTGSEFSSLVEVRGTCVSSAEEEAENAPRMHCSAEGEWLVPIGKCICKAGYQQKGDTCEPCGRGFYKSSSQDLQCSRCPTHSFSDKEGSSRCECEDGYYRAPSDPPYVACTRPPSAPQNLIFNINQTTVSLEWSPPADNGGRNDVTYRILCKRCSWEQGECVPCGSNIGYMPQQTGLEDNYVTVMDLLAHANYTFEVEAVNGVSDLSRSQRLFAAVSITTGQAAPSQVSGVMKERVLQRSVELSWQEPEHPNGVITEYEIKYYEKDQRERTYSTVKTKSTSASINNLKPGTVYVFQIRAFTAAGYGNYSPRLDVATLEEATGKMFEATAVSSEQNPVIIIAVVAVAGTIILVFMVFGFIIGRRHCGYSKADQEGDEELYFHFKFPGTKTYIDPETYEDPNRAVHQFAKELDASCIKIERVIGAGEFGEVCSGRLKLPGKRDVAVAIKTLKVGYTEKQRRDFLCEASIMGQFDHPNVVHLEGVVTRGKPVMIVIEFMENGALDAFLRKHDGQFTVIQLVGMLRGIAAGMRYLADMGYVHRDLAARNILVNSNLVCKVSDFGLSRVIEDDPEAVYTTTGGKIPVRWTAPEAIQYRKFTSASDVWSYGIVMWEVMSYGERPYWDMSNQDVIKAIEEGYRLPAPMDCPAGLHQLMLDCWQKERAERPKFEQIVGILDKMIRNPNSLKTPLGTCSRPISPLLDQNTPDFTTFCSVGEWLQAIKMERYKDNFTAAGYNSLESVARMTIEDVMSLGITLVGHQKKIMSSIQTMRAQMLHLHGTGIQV
Assay [11] deals with Epidermal growth factor receptor (Homo sapiens) (UniProt P00533). The note with it: at 1 µM.
The target is the same in assay [12]. The note with it: at 10 µM.
Assay [13] has as its target Ephrin type-A receptor 2 (Homo sapiens) (UniProt P29317). The settings on record: at 10 µM.
The target in assay [14] is Ephrin type-A receptor 5 (Homo sapiens) (UniProt P54756). The settings on record: at 1 µM.
Sequence of Ephrin type-A receptor 5 (Homo sapiens) (P54756 whole entry): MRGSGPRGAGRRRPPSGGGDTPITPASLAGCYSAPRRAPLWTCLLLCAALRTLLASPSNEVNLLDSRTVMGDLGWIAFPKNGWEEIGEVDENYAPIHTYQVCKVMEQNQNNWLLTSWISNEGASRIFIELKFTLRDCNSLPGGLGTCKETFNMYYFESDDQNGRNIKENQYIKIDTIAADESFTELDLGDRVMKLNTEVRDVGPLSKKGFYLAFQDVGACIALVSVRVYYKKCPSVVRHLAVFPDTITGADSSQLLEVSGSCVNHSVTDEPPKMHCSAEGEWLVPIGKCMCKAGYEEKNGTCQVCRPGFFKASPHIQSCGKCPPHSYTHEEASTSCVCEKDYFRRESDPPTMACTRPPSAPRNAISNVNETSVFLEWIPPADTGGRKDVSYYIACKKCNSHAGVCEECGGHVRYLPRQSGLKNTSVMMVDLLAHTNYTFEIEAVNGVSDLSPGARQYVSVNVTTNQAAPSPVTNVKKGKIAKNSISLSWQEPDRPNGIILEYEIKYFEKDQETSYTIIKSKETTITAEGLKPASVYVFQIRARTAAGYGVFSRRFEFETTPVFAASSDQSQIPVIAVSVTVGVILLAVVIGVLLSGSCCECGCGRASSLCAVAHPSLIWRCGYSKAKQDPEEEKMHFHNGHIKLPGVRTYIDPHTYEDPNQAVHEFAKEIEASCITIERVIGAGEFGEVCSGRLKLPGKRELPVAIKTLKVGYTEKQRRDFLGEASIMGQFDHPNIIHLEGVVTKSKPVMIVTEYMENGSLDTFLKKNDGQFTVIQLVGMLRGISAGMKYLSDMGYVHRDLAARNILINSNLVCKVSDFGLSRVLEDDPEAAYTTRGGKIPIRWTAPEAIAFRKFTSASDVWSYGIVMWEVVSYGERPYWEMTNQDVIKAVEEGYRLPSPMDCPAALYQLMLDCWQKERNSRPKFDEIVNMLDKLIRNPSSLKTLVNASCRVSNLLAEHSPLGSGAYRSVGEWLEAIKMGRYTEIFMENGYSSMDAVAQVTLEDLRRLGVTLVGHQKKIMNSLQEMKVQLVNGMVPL
Assay [15] addresses Ephrin type-A receptor 7 (Homo sapiens) (UniProt Q15375). The settings on record: at 1 µM.
For assay [16], the target named is T5, Ephrin type-A receptor 8 (Homo sapiens) (UniProt P29322).
T5 sequence (whole entry): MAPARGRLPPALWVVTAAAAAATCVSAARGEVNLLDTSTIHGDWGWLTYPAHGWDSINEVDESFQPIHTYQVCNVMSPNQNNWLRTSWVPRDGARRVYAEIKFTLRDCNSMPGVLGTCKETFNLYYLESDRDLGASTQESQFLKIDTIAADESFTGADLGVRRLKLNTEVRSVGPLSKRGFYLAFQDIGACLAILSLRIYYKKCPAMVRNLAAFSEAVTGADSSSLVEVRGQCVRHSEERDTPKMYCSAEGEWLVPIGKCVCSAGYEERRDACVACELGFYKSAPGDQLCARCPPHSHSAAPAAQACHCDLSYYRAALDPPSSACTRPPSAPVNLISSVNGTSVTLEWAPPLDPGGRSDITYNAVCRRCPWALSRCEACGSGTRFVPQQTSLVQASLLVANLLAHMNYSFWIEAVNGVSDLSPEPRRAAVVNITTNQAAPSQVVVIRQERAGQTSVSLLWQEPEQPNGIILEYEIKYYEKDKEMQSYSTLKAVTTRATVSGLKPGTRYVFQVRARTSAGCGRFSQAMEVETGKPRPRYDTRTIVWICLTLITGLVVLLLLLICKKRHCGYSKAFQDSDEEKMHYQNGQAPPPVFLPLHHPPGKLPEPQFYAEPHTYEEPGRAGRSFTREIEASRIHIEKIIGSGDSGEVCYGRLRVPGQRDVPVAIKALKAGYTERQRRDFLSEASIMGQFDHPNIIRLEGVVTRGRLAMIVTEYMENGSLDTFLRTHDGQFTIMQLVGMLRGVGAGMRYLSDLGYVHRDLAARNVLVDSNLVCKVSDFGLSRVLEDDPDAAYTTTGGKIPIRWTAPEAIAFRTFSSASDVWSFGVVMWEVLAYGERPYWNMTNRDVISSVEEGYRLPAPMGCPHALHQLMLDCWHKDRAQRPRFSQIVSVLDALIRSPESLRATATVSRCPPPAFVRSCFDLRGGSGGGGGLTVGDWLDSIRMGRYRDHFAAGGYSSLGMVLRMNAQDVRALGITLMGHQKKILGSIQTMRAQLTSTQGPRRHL
The note with it: at 1 µM.

The target in assay [17] is T5, Ephrin type-A receptor 8 (Homo sapiens). The settings on record: at 10 µM.
The target of assay [18] is T6, Ephrin type-B receptor 1 (Homo sapiens) (UniProt P54762).
T6 sequence (whole entry): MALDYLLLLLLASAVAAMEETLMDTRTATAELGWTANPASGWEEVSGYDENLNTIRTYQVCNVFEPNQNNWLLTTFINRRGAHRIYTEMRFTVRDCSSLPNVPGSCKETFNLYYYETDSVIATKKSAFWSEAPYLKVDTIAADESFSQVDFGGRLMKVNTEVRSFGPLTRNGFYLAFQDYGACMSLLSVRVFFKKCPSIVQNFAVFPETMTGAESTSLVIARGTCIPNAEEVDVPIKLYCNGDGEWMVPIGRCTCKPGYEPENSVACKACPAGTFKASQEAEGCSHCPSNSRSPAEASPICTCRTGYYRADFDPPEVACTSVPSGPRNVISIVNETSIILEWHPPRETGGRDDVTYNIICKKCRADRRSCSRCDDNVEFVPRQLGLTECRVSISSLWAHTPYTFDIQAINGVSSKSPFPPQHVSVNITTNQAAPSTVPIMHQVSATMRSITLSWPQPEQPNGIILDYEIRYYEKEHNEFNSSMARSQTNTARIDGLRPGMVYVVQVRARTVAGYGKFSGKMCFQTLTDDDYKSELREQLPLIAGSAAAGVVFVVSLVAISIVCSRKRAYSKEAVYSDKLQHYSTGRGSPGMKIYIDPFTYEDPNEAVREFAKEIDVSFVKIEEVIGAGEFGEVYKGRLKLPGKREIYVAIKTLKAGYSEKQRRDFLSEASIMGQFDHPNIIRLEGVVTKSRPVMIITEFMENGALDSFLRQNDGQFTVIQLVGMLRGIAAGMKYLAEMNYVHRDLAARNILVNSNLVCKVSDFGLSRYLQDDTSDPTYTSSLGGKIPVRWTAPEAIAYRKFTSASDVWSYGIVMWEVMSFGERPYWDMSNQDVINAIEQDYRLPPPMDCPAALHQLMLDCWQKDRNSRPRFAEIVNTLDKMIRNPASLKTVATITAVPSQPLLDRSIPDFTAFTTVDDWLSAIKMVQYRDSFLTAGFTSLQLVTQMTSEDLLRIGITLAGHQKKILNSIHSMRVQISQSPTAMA
The note with it: at 1 µM.

Assay [19] has as its target T2, Dual specificity tyrosine-phosphorylation-regulated kinase 2 (Homo sapiens). The note with it: at 1 µM.

Sequence of Ephrin type-A receptor 4 (Homo sapiens) (P54764 whole entry): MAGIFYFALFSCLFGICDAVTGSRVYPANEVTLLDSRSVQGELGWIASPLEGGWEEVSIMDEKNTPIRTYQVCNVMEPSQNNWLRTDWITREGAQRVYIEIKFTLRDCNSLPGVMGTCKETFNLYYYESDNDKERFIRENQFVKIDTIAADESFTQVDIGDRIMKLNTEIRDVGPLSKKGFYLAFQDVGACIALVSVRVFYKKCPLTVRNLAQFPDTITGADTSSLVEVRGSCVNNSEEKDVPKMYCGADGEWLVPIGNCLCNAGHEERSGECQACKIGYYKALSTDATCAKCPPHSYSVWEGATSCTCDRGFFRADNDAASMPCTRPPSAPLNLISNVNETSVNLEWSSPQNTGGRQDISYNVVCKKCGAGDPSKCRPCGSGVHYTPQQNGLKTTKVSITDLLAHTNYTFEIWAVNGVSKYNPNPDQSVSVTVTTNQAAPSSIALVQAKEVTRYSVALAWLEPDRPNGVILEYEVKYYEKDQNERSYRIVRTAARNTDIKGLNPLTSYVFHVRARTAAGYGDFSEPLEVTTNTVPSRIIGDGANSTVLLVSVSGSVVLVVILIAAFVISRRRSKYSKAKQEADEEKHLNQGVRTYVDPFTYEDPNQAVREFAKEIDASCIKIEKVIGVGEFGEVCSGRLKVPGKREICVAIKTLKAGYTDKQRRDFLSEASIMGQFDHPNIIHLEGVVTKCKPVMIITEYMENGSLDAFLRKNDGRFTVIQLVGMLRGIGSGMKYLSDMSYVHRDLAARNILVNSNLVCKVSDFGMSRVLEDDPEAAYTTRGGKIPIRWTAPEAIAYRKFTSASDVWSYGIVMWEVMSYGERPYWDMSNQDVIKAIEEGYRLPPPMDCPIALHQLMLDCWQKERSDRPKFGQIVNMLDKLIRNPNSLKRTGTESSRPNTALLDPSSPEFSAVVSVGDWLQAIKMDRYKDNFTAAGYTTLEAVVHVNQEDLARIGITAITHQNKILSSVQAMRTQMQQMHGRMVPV
Sequence of Ephrin type-A receptor 2 (Homo sapiens) (P29317 whole entry): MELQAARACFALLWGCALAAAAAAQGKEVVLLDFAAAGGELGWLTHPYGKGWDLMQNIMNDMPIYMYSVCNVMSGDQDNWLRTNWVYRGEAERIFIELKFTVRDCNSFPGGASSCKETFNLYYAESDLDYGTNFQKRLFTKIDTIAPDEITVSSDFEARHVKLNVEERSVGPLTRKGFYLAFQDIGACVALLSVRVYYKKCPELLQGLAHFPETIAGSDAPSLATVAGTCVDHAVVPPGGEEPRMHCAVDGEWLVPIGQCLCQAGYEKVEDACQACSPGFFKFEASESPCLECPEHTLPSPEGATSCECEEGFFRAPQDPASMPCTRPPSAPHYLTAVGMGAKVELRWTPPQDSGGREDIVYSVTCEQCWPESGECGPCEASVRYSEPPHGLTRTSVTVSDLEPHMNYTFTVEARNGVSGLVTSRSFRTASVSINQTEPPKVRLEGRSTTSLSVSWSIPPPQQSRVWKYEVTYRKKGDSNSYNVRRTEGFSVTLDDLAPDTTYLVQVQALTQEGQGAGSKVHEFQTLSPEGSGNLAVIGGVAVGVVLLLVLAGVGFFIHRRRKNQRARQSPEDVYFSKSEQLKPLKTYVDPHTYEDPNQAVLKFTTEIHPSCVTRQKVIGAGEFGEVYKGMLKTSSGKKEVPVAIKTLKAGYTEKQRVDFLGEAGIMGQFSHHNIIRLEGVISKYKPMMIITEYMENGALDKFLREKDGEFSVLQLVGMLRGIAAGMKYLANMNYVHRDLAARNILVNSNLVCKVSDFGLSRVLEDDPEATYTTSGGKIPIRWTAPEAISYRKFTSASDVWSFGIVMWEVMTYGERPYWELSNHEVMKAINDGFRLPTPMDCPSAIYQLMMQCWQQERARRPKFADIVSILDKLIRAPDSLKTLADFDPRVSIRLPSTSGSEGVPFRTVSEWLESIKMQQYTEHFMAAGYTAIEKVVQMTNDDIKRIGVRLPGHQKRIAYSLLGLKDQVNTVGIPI

Turning to `CSc1nc(-c2ccc(F)cc2)c(-c2ccnc(NC(C)c3ccccc3)c2)[nH]1` (configuration not stated), the residual activity in assay [1] amounted to 72%; in [2], 86%; in assay [3], 101%; in [4], 78%; in assay [5], 87%; in [6] it was 97%. Also, the residual activity in assay [7] came out at 102%; in assay [8], 91%; in assay [9] it was 97%; in [10], 95%.

For `COc1cc2ncnc(Nc3cccc(Cl)c3)c2cc1OC`, the residual activity in assay [1] was 48%; in assay [11] it was -5%; in assay [12], -3%; in [3], 42%; in [4] it was 7%; in assay [5], 89%. For the same molecule, the residual activity in assay [13] came out at 37%; in assay [6], 42%; in assay [7] it was 103%; in [8], 57%; in assay [14], 77%; in [9], 27%. The residual activity was 73% in assay [15]; 22% in assay [10]; 85% in [16]; 35% in assay [17]; 84% in assay [18].

Take `COc1ccc(-c2cnc3c(-c4ccsc4)cnn3c2)cc1`: the residual activity in assay [1] is 98%; in assay [19], 100%; in [2], 94%; in assay [6], 87%; in [14], 95%; in [15] it was 95%. In addition, the residual activity in assay [10] was 95%; in assay [16], 98%; in assay [17], 99%.

Regarding `O=C(Nc1ccc(Cl)cc1)c1ccccc1NCc1ccncc1`, in assay [1], the residual activity was found to be 99%.
